Drawing on PubChem BioAssay, this text covers composite z-score and z-score for 5 compounds.

A short description of test [1]: small molecules captured by biotinylated probe aFSTL3 – biochemical, small-molecule microarray, fluorescence 635/667, stem cell growth factor project, primary screen (AID 1064).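 Further: measures binding of the biotinylated anti-FSTL3 antibody to printed compounds.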 As to conditions: higher = more signal.
Test [2] in a line: binders from COS7 lysate, DM2A8 probe, primary screen, torsin A project, cell lysate, small-molecule microarray, fluorescence 635/667 (AID 1065). The conditions noted are these: higher = more signal, COS7 lysate expressing mutant human TOR1A.
A short description of test [3]: small molecules captured by biotinylated probe aFGF2 – biochemical, small-molecule microarray, fluorescence 635/667, stem cell growth factor project, primary screen (AID 1067).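 Further: measures binding of biotinylated aFGF2 protein to printed compounds on slides; z-score merges feature fluorescence and signal-to-noise across triplicate slides.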 The conditions noted are these: higher = more signal.
Test [4] can be described thus: small molecules captured by biotinylated probe aFGF10 – biochemical, small-molecule microarray, fluorescence 635/667, stem cell growth factor project, primary screen (AID 1071).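 Further: score merges 667 nm spot intensity and signal to noise from triplicate slides.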 The conditions noted are these: higher = more signal.
Test [5] has as its target Neurogenic locus notch homolog protein 2 (Homo sapiens) (UniProt Q04721). Put plainly: small molecules binding Notch2 protein – biochemical, small-molecule microarray, 635 nm fluorescence, stem cell growth factors, primary screen (AID 1073). The conditions noted are these: higher = more signal.
The target of test [6] is Pro-neuregulin-1, membrane-bound isoform (Homo sapiens) (UniProt Q02297). Put plainly: small molecules binding neuregulin-1 protein – biochemical, small-molecule microarray, fluorescence 635/667, psychiatric disease protein project, primary screen (AID 1075).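 Further: score combines 667 nm spot fluorescence with signal to noise.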 As to conditions: NRG1 binding, 635 nm fluorescence, higher = more signal.
Test [7] relates to Neuregulin-1 EGF-like domain. Put plainly: small molecules binding NRG1 EGF domain – biochemical, small-molecule microarray, 635 nm fluorescence, primary screen (AID 1081).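 Further: binding of the protein to compounds printed on small-molecule microarray slides.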 The conditions noted are these: higher = more signal.
The nature of test [8]: FRG1 expression reporter modulators in myotubes – cell-based, C2C12 myotubes, firefly/Renilla luciferase, luminescence, FRG1 inhibition for FSHD, primary screen (AID 1084). The conditions noted are these: FRG1 promoter luciferase, higher = more signal, called active from +8 up or from −8 down.
The nature of test [9]: small molecules captured by biotinylated probe aFST – biochemical, small-molecule microarray, fluorescence 635/667, stem cell growth factor project, primary screen (AID 1086).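 Further: score merges 667 nm fluorescence with signal-to-noise of each printed compound spot.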 As to conditions: higher = more signal.
A short description of test [10]: binders of probe aHhip on microarray, primary screen, stem cell growth factor project, biochemical, small-molecule microarray, fluorescence 635/667 (AID 1087).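 Further: score merges spot fluorescence at 667nm with spot signal to noise ratio.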 As to conditions: higher = more signal.
Test [11] deals with PRMT1 (protein arginine N-methyltransferase 1). Put plainly: small molecules binding arginine methyltransferase PRMT1 – biochemical, small-molecule microarray, 635 nm fluorescence, primary screen (AID 1088).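 Further: binding of Prmt1 protein to compounds spotted on small-molecule microarray slides.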 As to conditions: higher = more signal.
A short description of test [12]: growth effects on S. cerevisiae YJM789 – YJM789 clinical isolate, OD600, 24 h, basal, primary screen (AID 1089).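 Further: growth of clinical yeast isolate S. cerevisiae YJM 789 seeded 1000 cells per well; test concentration not given here.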 The conditions noted are these: higher = more signal, called active from +8 up or from −8 down.
The nature of test [13]: S. pombe growth modifiers, basal conditions – strain 972, OD600, 24 h, no modulator, primary screen (AID 1090).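 Further: basal condition with compound alone and no growth modifier present; test concentration not given here.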 The conditions noted are these: S. pombe 972 growth, higher = more signal, called active from +8 up or from −8 down.
Test [14] can be described thus: budding yeast growth modifiers under rapamycin – strain BY4716, OD600, 96 h, primary screen (AID 1091). Further: test concentration not given here. As to conditions: S. cerevisiae BY4716 + rapamycin, higher = more signal, called active from +8 up or from −8 down.
Test [15] has as its target Torsin-1A-interacting protein 2 (Homo sapiens) (UniProt Q8NFQ8). Put plainly: small molecules binding lysate-expressed LULL1 – cell lysate, human LULL1 lysate, 635/667 nm fluorescence, primary screen (AID 1092).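 Further: probe is lysate of COS7 cells overexpressing human LULL1; score merges per-feature 667 nm fluorescence with signal-to-noise.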 As to conditions: small-molecule microarray, hLULL1 lysate binding, 635 nm fluorescence; higher = more signal.
Test [16] in a line: optical density change of DRC41 E. coli – strain DRC41, OD650, 24 h, E. coli filamentation project, primary screen (AID 1093).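 Further: MC1000 strain lacking acrAB efflux and sulA so SOS filamentation is blocked; test concentration not given here.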 As to conditions: E. coli DRC41 growth, higher = more signal, called active from +8 up or from −8 down.
Test [17] is described as follows: probe aLefty2 binding to arrayed compounds – biochemical, biotinylated probe, 635/667 nm fluorescence, primary screen (AID 1094).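 Further: score merges spot fluorescence near 667 nm with spot signal-to-noise ratio.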 As to conditions: small-molecule microarray, higher = more signal.
Test [18] relates to Noggin (protein binding on small-molecule microarray). Put plainly: small molecules binding Noggin protein – biochemical, 635/667 nm fluorescence, primary screen (AID 1095).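 Further: score merges 667 nm feature fluorescence with signal to noise over triplicate slides.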 The conditions noted are these: 635 nm fluorescence, higher = more signal.
The target in test [19] is Neurogenic locus notch homolog protein 3 (Homo sapiens) (UniProt Q9UM47). Put plainly: small molecules binding NOTCH3 protein – biochemical, 635/667 nm fluorescence, primary screen (AID 1096). The conditions noted are these: small-molecule microarray, 635 nm fluorescence, higher = more signal.
Test [20] can be described thus: probe aEGFR binding to arrayed compounds – biochemical, biotinylated probe, 635/667 nm fluorescence, primary screen (AID 1097).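 Further: probe is a biotinylated anti-EGFR antibody binding compounds printed on slides; score combines fluorescence near 667 nm and signal to noise of each spot.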 The conditions noted are these: small-molecule microarray, higher = more signal.

Active and inactive are the calls of the source.

Neurogenic locus notch homolog protein 3 (Homo sapiens), sequence (Q9UM47 whole entry, looked up): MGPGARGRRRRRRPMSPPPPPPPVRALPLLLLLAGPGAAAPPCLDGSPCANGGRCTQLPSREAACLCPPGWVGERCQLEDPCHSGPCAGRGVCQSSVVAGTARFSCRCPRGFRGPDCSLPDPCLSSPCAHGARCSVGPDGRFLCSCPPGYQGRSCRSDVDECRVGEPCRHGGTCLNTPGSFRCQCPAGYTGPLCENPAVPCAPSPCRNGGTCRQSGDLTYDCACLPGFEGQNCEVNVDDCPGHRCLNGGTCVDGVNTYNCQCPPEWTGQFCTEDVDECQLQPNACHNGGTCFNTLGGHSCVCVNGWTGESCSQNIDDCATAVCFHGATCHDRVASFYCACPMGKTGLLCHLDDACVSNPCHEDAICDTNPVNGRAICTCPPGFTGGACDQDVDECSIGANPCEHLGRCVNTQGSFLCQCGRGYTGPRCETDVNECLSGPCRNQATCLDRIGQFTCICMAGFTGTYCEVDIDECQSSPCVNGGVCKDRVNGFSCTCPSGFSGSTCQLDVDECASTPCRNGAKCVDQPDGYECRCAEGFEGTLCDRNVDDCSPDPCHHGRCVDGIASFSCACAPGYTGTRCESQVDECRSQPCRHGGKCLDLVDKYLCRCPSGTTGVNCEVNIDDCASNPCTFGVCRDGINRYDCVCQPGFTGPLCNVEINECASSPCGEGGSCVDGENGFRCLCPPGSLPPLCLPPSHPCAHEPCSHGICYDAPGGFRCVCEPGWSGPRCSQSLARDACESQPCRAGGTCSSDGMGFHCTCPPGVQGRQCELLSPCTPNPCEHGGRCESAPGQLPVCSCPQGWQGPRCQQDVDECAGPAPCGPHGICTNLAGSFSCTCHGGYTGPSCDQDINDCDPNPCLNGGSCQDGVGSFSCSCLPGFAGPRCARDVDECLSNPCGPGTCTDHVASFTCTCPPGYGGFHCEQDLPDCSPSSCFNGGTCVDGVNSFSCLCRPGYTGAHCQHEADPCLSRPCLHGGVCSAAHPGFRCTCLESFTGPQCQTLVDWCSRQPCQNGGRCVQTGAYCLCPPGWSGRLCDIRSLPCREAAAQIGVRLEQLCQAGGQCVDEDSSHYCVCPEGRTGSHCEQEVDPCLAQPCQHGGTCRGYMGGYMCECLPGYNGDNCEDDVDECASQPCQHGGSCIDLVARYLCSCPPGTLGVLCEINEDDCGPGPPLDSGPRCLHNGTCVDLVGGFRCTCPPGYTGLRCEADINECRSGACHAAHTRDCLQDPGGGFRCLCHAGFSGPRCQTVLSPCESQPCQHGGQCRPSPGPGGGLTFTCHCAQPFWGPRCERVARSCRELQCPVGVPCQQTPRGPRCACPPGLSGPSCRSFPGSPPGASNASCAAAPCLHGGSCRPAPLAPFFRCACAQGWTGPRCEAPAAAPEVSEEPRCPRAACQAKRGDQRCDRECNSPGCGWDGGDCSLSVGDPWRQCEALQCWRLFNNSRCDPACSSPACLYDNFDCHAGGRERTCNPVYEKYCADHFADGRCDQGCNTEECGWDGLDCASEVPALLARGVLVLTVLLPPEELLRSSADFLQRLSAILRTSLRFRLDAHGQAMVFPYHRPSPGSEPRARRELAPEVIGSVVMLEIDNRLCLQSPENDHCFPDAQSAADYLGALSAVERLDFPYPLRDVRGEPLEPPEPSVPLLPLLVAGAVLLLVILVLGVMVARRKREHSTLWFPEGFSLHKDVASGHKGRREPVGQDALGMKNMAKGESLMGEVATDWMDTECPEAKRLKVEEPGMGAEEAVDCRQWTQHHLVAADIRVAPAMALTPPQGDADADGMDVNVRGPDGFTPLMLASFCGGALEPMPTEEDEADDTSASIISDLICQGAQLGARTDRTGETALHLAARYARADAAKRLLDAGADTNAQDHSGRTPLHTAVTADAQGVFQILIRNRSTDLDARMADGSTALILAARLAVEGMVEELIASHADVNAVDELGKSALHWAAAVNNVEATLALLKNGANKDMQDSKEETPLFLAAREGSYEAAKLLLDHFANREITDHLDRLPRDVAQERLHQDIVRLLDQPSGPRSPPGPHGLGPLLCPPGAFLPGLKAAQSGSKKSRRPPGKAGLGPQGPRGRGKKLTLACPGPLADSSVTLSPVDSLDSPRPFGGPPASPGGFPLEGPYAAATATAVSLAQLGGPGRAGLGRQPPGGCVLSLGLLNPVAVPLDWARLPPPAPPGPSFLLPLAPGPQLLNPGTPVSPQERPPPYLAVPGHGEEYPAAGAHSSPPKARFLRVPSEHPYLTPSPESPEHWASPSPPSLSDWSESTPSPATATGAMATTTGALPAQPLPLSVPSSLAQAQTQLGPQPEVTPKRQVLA
Pro-neuregulin-1, membrane-bound isoform (Homo sapiens), sequence (Q02297 whole entry, looked up, the tested form may be a part, canonical isoform): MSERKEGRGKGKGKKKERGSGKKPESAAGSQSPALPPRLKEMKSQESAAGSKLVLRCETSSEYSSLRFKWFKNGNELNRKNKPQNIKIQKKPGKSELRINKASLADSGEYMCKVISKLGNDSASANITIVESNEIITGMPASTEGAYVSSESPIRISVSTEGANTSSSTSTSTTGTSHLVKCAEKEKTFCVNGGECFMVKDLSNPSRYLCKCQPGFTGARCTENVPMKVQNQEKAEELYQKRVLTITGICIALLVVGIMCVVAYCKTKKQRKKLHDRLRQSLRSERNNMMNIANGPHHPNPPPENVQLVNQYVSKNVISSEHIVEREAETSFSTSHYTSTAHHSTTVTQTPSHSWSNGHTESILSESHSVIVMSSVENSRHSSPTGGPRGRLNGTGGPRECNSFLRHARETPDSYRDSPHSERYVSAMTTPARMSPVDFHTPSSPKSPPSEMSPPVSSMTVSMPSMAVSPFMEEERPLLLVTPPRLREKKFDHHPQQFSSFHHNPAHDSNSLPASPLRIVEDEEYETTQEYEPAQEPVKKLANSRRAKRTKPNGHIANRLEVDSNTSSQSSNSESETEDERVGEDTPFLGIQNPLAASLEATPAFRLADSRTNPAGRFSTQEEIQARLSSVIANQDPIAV
Torsin-1A-interacting protein 2 (Homo sapiens), sequence (Q8NFQ8 whole entry, looked up): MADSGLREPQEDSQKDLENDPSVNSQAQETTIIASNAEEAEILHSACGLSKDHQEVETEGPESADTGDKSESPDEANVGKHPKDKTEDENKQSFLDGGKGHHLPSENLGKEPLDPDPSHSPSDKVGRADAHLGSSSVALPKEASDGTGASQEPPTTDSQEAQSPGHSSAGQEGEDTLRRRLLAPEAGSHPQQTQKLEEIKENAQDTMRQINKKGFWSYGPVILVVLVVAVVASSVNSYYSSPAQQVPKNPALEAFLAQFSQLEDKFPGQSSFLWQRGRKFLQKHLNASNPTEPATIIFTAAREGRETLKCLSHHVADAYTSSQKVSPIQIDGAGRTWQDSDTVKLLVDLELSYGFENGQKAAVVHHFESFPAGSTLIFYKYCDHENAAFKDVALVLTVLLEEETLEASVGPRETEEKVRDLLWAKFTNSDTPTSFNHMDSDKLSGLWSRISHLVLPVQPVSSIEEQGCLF

Take `CN(C)CCCNC(=O)[C@@]1(c2ccc([N+](=O)[O-])cc2)CC(=O)N(CC23CC4CC(CC(C4)C2)C3)[C@@H]1c1ccc(CO)cc1I`: the composite z-score in test [1] is -0.319; in test [2] it was 0.634; in [3] it was -0.0687; in test [4] it was 0.272; in test [5], 1.2; in test [6], 0.343. Further, the composite z-score is 1.36 in test [7]; 1.48 in [9]; 0.0749 in test [10]; 1.53 in test [11]; 2.35 in [15]; -0.182 in test [17]. The values for the composite z-score in test [18], in test [19] and in [20] were 1.75, 1.06 and 0.0209, respectively. For the same compound, the z-score is -2.44 (inactive) in test [8]; -25.1 (active) in test [12]; -18.6 (active) in test [13]; -2.21 (inactive) in [14]; -6.64 (inactive) in [16].

In the case of `[N-]=[N+]=Nc1ccccc1[C@H]1OC(c2ccc(OCCCO)cc2)=N[C@@]1(Cc1ccccc1)C(=O)N1CCCCC1`, the composite z-score in test [1] was 0.308; in test [2], -0.182; in test [3] it was -0.0044; in test [4], 0.692; in [5] it was 1.63; in test [6] it was 1.01. Also, the composite z-score in test [7] was 1.32; in test [9], 0.763; in [10], -0.0994; in [11], 1.54; in [15], 3.29; in test [17], 0.339. Besides, the composite z-score came out at 0.94 in [18], 1.08 in test [19] and 0.286 in test [20]. Further, the z-score in test [8] is -1.02 (inactive); in test [12], -2.09 (inactive); in test [13], 0.708 (inactive); in test [14], 2.21 (inactive); in [16], 0.774 (inactive).

For `CC1CC/C=C\[C@H]2OC34C=CCN(C(C)C)C(=O)[C@H]3N(CCCCCCO)C(=O)[C@@H]4C2C(=O)O1` (stereo not given in full), the composite z-score in test [1] was 0.315; in test [2] it was -0.671; in test [3], -0.143; in test [4], -0.178; in test [5], -0.357; in [6], 1.06. In addition, the composite z-score is 0.147 in test [7]; -0.856 in test [9]; -0.304 in test [10]; -1.25 in [11]; -1.42 in [15]; -0.136 in test [17]. Moreover, the values for the composite z-score in [18], in test [19] and in test [20] were -0.705, -0.514 and -0.237, respectively. Further, the z-score in [8] is 0.286 (inactive); in test [12] it was -1.39 (inactive); in test [13], -0.482 (inactive); in [14], -1.27 (inactive); in test [16], 2.5 (inactive).

Regarding `CN1C(=O)C2C=CC(C(O)c3ccccn3)N(N(c3ccccc3)c3ccccc3)C2C1=O` (stereo not given), the composite z-score in test [1] turned out to be 0.733; in test [2], 0.0014; in test [3], 0.0276; in [4], 0.0491; in test [5], 0.594; in test [6], 0.899. Besides, the composite z-score in [7] came to 0.622; in test [9], 0.613; in [10], 0.245; in test [11], 0.412; in test [15], 1.87; in test [17] it was 0.235. For the same compound, the composite z-score was -0.112 in test [18], -0.343 in test [19] and 0.0353 in test [20]. For the same compound, the z-score is 0.164 (inactive) in test [8]; 1.13 (inactive) in [12]; 0.863 (inactive) in test [13]; 0.491 (inactive) in test [14]; -0.828 (inactive) in [16].

Regarding `COc1cc(CO)cc(I)c1O[C@H]1C=C(C(=O)NCCO)C[C@@H](NCc2ccc(F)cc2)[C@@H]1O`, the composite z-score was -0.519 in test [1]; 0.254 in [2]; 0.0062 in test [3]; 1.34 in test [4]; 0.366 in test [5]; 0.406 in test [6]. Moreover, the composite z-score was -0.0461 in [7]; 0.245 in test [9]; -0.0645 in test [10]; 1.07 in test [11]; -0.135 in test [15]; -0.109 in [17]. The composite z-score in test [18] is 0.938; in test [19], 0.305; in test [20], -0.128. Also, the z-score is -1.14 (inactive) in test [8]; 1.41 (inactive) in test [12]; -9.13 (active) in test [13]; 0.388 (inactive) in test [14]; 0.944 (inactive) in test [16].
